# Experimental data published in the supplement of paper PMC12282887.
# ± gives the standard deviation of the averaged measurements.
# Columns and labels:
# Assay in all cases: promoter activity interaction Z-score (Lux/OD deviation from empty-vector control); higher = stronger promoter induction by the compound
# [1] = tested on: E. coli BW25113 acrABp lux reporter
# Outline: (§1)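 E. coli BW25113 luxCDABE reporter strains grew at 37°C in 40 µl LB Lennox in 384-well plates, with OD600 and luminescence read every 30 min for 12 h. After integration over 0–8 h for wild type or 1–9 h for deletion strains, wells under 10% of the median growth value were removed. Each score is the Z-transformed residual of growth-normalised luminescence fitted against a control.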
# [2] = tested on: E. coli BW25113 micFp lux reporter
# Outline: as §1
# [3] = tested on: E. coli BW25113 ompFp lux reporter
# Outline: as §1
# [4] = tested on: E. coli BW25113 robp lux reporter
# Outline: as §1
# [5] = tested on: E. coli BW25113 soxSp lux reporter
# Outline: as §1
# [6] = tested on: E. coli BW25113 tolCp lux reporter
# Outline: as §1
# [7] = 0.011 µg/ml, genetic background: wild type
# [8] = 0.011 µg/ml, genetic background: ΔmarA
# [9] = 0.011 µg/ml, genetic background: Δrob
# [10] = 0.011 µg/ml, genetic background: ΔsoxS
# [11] = 0.023 µg/ml, genetic background: wild type
# [12] = 0.023 µg/ml, genetic background: ΔmarA
# [13] = 0.023 µg/ml, genetic background: Δrob
# [14] = 0.023 µg/ml, genetic background: ΔsoxS
# [15] = 0.046 µg/ml, genetic background: wild type
# [16] = 0.046 µg/ml, genetic background: ΔmarA
# [17] = 0.046 µg/ml, genetic background: Δrob
# [18] = 0.046 µg/ml, genetic background: ΔsoxS
# [19] = 0.091 µg/ml, genetic background: wild type
# [20] = 0.091 µg/ml, genetic background: ΔmarA
# [21] = 0.091 µg/ml, genetic background: Δrob
# [22] = 0.091 µg/ml, genetic background: ΔsoxS
smiles,measurement,setting,value
C[C@@H]1O[C@@H]1P(=O)(O)O [Fosfomycin],promoter activity interaction Z-score,[1]; [7],-0.0514 ± 0.17
same,promoter activity interaction Z-score,[1]; [8],0.0429 ± 0.25
same,promoter activity interaction Z-score,[1]; [9],0.201 ± 0.24
same,promoter activity interaction Z-score,[1]; [10],-0.0843 ± 0.31
same,promoter activity interaction Z-score,[1]; [11],0.134 ± 0.25
same,promoter activity interaction Z-score,[1]; [12],0.445 ± 0.43
same,promoter activity interaction Z-score,[1]; [13],0.174 ± 0.14
same,promoter activity interaction Z-score,[1]; [14],-0.242 ± 0.29
same,promoter activity interaction Z-score,[1]; [15],-0.142 ± 0.12
same,promoter activity interaction Z-score,[1]; [16],-0.284 ± 0.14
same,promoter activity interaction Z-score,[1]; [17],0.229 ± 0.37
same,promoter activity interaction Z-score,[1]; [18],0.118 ± 0.17
same,promoter activity interaction Z-score,[1]; [19],1.76 ± 0.8
same,promoter activity interaction Z-score,[1]; [20],2.58 ± 0.66
same,promoter activity interaction Z-score,[1]; [21],1.15 ± 0.18
same,promoter activity interaction Z-score,[1]; [22],0.198 ± 1.3
same,promoter activity interaction Z-score,[2]; [7],-0.227 ± 0.25
same,promoter activity interaction Z-score,[2]; [8],0.053 ± 0.061
same,promoter activity interaction Z-score,[2]; [9],-0.0521 ± 0.036
same,promoter activity interaction Z-score,[2]; [10],-0.3 ± 0.065
same,promoter activity interaction Z-score,[2]; [11],-0.0683 ± 0.18
same,promoter activity interaction Z-score,[2]; [12],0.0385 ± 0.078
same,promoter activity interaction Z-score,[2]; [13],-0.0229 ± 0.046
same,promoter activity interaction Z-score,[2]; [14],-0.31 ± 0.0043
same,promoter activity interaction Z-score,[2]; [15],-0.471 ± 0.25
same,promoter activity interaction Z-score,[2]; [16],-0.104 ± 0.084
same,promoter activity interaction Z-score,[2]; [17],-0.121 ± 0.023
same,promoter activity interaction Z-score,[2]; [18],0.017 ± 0.027
same,promoter activity interaction Z-score,[2]; [19],0.578 ± 0.33
same,promoter activity interaction Z-score,[2]; [20],-0.163 ± 0.034
same,promoter activity interaction Z-score,[2]; [21],-0.0601 ± 0.12
same,promoter activity interaction Z-score,[2]; [22],-0.264 ± 0.2
same,promoter activity interaction Z-score,[3]; [7],0.269 ± 0.034
same,promoter activity interaction Z-score,[3]; [8],0.352 ± 0.034
same,promoter activity interaction Z-score,[3]; [9],-0.181 ± 0.21
same,promoter activity interaction Z-score,[3]; [10],0.154 ± 0.62
same,promoter activity interaction Z-score,[3]; [11],0.162 ± 0.32
same,promoter activity interaction Z-score,[3]; [12],0.534 ± 0.28
same,promoter activity interaction Z-score,[3]; [13],0.297 ± 0.084
same,promoter activity interaction Z-score,[3]; [14],-0.146 ± 0.43
same,promoter activity interaction Z-score,[3]; [15],-0.707 ± 0.057
same,promoter activity interaction Z-score,[3]; [16],0.0141 ± 0.47
same,promoter activity interaction Z-score,[3]; [17],0.161 ± 0.65
same,promoter activity interaction Z-score,[3]; [18],0.414 ± 0.21
same,promoter activity interaction Z-score,[3]; [19],3.07 ± 0.41
same,promoter activity interaction Z-score,[3]; [20],3.8 ± 2.2
same,promoter activity interaction Z-score,[3]; [21],2.55 ± 1.5
same,promoter activity interaction Z-score,[3]; [22],2.08 ± 5
same,promoter activity interaction Z-score,[4]; [7],0.505 ± 0.043
same,promoter activity interaction Z-score,[4]; [8],0.245 ± 0.25
same,promoter activity interaction Z-score,[4]; [9],0.133 ± 0.36
same,promoter activity interaction Z-score,[4]; [10],0.554 ± 0.71
same,promoter activity interaction Z-score,[4]; [11],0.0622 ± 0.91
same,promoter activity interaction Z-score,[4]; [12],0.483 ± 0.81
same,promoter activity interaction Z-score,[4]; [13],0.389 ± 0.11
same,promoter activity interaction Z-score,[4]; [14],1.15 ± 1.3
same,promoter activity interaction Z-score,[4]; [15],-0.338 ± 0.75
same,promoter activity interaction Z-score,[4]; [16],-0.357 ± 0.2
same,promoter activity interaction Z-score,[4]; [17],0.416 ± 0.18
same,promoter activity interaction Z-score,[4]; [18],1.3 ± 1
same,promoter activity interaction Z-score,[4]; [19],-0.301 ± 0.048
same,promoter activity interaction Z-score,[4]; [20],0.127 ± 0.3
same,promoter activity interaction Z-score,[4]; [21],-0.752 ± 0.35
same,promoter activity interaction Z-score,[4]; [22],-0.158 ± 0.9
same,promoter activity interaction Z-score,[5]; [7],0.228 ± 0.36
same,promoter activity interaction Z-score,[5]; [8],0.2 ± 0.11
same,promoter activity interaction Z-score,[5]; [9],-0.0473 ± 0.12
same,promoter activity interaction Z-score,[5]; [10],0.164 ± 0.072
same,promoter activity interaction Z-score,[5]; [11],-0.175 ± 0.12
same,promoter activity interaction Z-score,[5]; [12],0.188 ± 0.14
same,promoter activity interaction Z-score,[5]; [13],-0.154 ± 0.05
same,promoter activity interaction Z-score,[5]; [14],0.0176 ± 0.14
same,promoter activity interaction Z-score,[5]; [15],-0.307 ± 0.09
same,promoter activity interaction Z-score,[5]; [16],0.119 ± 0.16
same,promoter activity interaction Z-score,[5]; [17],0.0235 ± 0.023
same,promoter activity interaction Z-score,[5]; [18],0.138 ± 0.19
same,promoter activity interaction Z-score,[5]; [19],-0.0128 ± 0.14
same,promoter activity interaction Z-score,[5]; [20],0.0924 ± 0.018
same,promoter activity interaction Z-score,[5]; [21],-0.135 ± 0.043
same,promoter activity interaction Z-score,[5]; [22],0.657 ± 0.49
same,promoter activity interaction Z-score,[6]; [7],-0.233 ± 0.12
same,promoter activity interaction Z-score,[6]; [8],-0.202 ± 0.12
same,promoter activity interaction Z-score,[6]; [9],-0.412 ± 0.27
same,promoter activity interaction Z-score,[6]; [10],-0.149 ± 0.38
same,promoter activity interaction Z-score,[6]; [11],-0.358 ± 0.5
same,promoter activity interaction Z-score,[6]; [12],0.891 ± 0.16
same,promoter activity interaction Z-score,[6]; [13],-0.173 ± 0.68
same,promoter activity interaction Z-score,[6]; [14],0.35 ± 0.7
same,promoter activity interaction Z-score,[6]; [15],-1.79 ± 0.32
same,promoter activity interaction Z-score,[6]; [16],-0.292 ± 0.4
same,promoter activity interaction Z-score,[6]; [17],-0.445 ± 0.36
same,promoter activity interaction Z-score,[6]; [18],0.22 ± 0.3
same,promoter activity interaction Z-score,[6]; [19],-0.204 ± 0.16
same,promoter activity interaction Z-score,[6]; [20],-0.347 ± 0.15
same,promoter activity interaction Z-score,[6]; [21],-0.366 ± 0.71
same,promoter activity interaction Z-score,[6]; [22],-0.266 ± 0.13
